The list is not random: actives were taken first. Their share in the collection is about 19%.
HT1080-NT tox = kills 2HG-producing HT-1080-NT fibrosarcoma cells; HT-1080-NT fibrosarcoma viability, CellTiter-Glo ATP luminescence, 48 h; Potency, µM (titrated, usually from 46.1 µM), without a hit: at the top dose activity, negative = less viability, hits mostly cytotoxic; 1.6% of 360,000 active; AID 686970;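 further: NT is the 2HG producing partner of a matched IDH1 knockdown line; potency means the concentration at half of the fitted maximal effect; 0% = DMSO-treated cells and -100% = media-only wells without cells; nearly all actives have a fitted effect of over 55% in size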
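Read-out is CellTiter-Glo luminescence after 10 minutes at room temperature, following 48 hours' compound treatment of HT-1080-NT cells (750 cells/well, RPMI, 5% FBS, 37 degrees C).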
IL-1B inflam inh = inhibitors of inflammasome signaling (IL-1 beta secretion). 4.7% of 360,000 active. THP-1 LPS/ATP IL-1B secretion, AlphaLISA, 16 h; stronger effect = lower value. activity change, % at 57.5 µM; in the data active means activity change below about -50%; inconclusive means mostly about -30% to -49%
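Secreted IL-1B measured by AlphaLISA bead assay after 16 h compound exposure of THP-1 cells; compounds (final up to 57.5 uM) added 1 h before LPS (250 ng/mL) and ATP (1.25 mM) stimulation; lower signal means less secretion.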
DT40 TDP1 CPT = growth inhibition of DT40 Tdp1-/-;hTDP1 cells with camptothecin (screen for TDP1 inhibitors) | 12% of 420,000 active | chicken DT40 Tdp1-/-;hTDP1 cells + 20 nM CPT, ATP luminescence, 48 h | Potency, µM (doses to about 46.2 µM), for inactives: top-dose activity change, negative = growth inhibition, usual class: inhibitors; further: potency means the concentration at half of the fitted maximal effect; nearly all actives have a fitted effect of over 55% in size
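Chicken DT40 Tdp1-/- cells stably complemented with human TDP1 were seeded at 400 cells/well in medium containing 20 nM camptothecin, exposed to pin-transferred compounds, and grown at 37 °C for at least 48 hr. Viability was read as ATP luminescence.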
TDP1 cell noCPT = qHTS for Inhibitors of human tyrosyl-DNA phosphodiesterase 1 (TDP1): qHTS in cells in absence of CPT | DT40 Tdp1-/- hTDP1 cells, no CPT, ATP luminescence, 48 h | Potency, µM (top dose mostly 46.2 µM), without a hit: at the highest dose activity change, negative = growth inhibition, actives largely listed as inhibitors | AID 686978, 2013 | 15% of 420,000 active; further: potency means the concentration at half of the fitted maximal effect; nearly all actives have a fitted effect of over 55% in size
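A cellular qHTS used chicken DT40 cells lacking endogenous Tdp1 but carrying stably transfected human TDP1. Compounds were applied without camptothecin, and cell growth kinetics were judged by ATP-dependent luminescence after ≥48 hr.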
HT1080 IDH1KD tx = kills HT-1080 cells with IDH1 knockdown | AID 686971 | HT-1080 IDH1 knockdown viability, ATP luminescence, 48 h | Potency, µM (highest dose often 46.1 µM), for inactives: top-dose activity, negative = toxicity, actives largely listed as cytotoxic | 2% of 360,000 active;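 further: potency means the concentration at half of the fitted maximal effect; 0% = DMSO wells and -100% = cell-free medium wells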
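After a 2 h attachment period, IDH1KD HT-1080 cells took pin-transferred compound for 48 h at 37 °C; ATP-based luminescence after 10 min room-temperature reagent incubation reported viability.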
An asterisk follows results filed as active; ? = inconclusive; . = not tested or not shown; [ ] = remark or other dose. Unless noted, the call rests on the fitted dose curve; in most records, active means well fitted curve in the direction sought with a large enough effect; inconclusive means small, poorly fitted or top-dose-only effect, or another doubt; inactive means no such curve, though single readings can be large; an effect the other way counts as inactive or inconclusive. Unless noted, on the % scale 0 is the no-effect control and ±100 the full control effect.

SMILES	HT1080-NT tox	IL-1B inflam inh	DT40 TDP1 CPT	TDP1 cell noCPT	HT1080 IDH1KD tx
O=c1oc(=S)oc2c1[C@H](c1ccc(Cl)cc1)O[C@H](C1CCCC1)C2	-19.5%	27.8	?	23.1µM*	-25.8%
CC(=O)c1ccc(N2C(=O)N(Cc3cccc(C(F)(F)F)c3)c3ccccc3S2(=O)=O)cc1	.	.	16.4µM*	14.6µM*	.
COc1ccc(/C=C/C(=O)Nc2ccncc2)cc1OC	23.4%	-21.8	-19.5%	-23.5%	13.3%
Cc1cnc(CNc2ccnc(-c3ccccc3Cl)n2)cn1	.	.	8.7%	-5.3%	.
CC(C)(C)NC(=O)Cn1c(=O)c(=O)n(Cc2ccccc2)c2ccc(Cl)cc21	6.0%	-6.2	-6.4%	-8.4%	14.0%
CCN(CC(=O)Nc1ccc(C(=O)OC)cc1)Cc1ccccc1	3.7%	8.1	-18.0%	-2.2%	3.7%
Cc1ccc(S(=O)(=O)N2CCc3cc(C(=O)NCCc4ccccc4)ccc32)cc1	.	.	?	-28.2%	.
COc1ccc(CNC(=O)CN(Cc2ccc(Cl)cc2)S(=O)(=O)c2ccccc2)cc1	0.0%[9.24 µM]	?	?	?	?
COC(=O)C1=C(C)N(c2cccc(C)c2)C(=O)/C1=C\c1cccs1	-1.5%	-20.9	?	?	-0.6%[9.24 µM]
CCN1CCC(N(Cc2ccc(F)cc2)C(=O)Nc2cccc(C(F)(F)F)c2)CC1	.	.	16.4µM*	16.4µM*	.
CCOC(=O)c1cc(S(=O)(=O)N2CCN(c3cc(Cl)ccc3C)CC2)[nH]n1	.	.	11.6µM*	?	.
COc1ccc(NCc2nnc(SCC(=O)NCc3ccco3)n2-c2ccccc2OC)cc1	-8.2%	9.5	-12.5%	-18.1%	-2.1%
CCCCn1c(-c2cccc(Br)c2)nc2cc3[nH]c(=O)c(C(C)C)nc3cc21	-21.1%	-51.6*	18.4µM*	25.9µM*	-21.4%
CCc1cccc(C)c1NC(=O)Cn1nc(C)c2nn(-c3ccc(Cl)cc3)c(C)c2c1=O	.	.	16.4µM*	20.6µM*	.
COc1ccc(N2C(=O)N(Cc3ccc(C)cc3)c3ccccc3S2(=O)=O)cc1	-1.8%	9.1	?	?	1.6%
CCN(Cc1ccncc1)Cc1cn[nH]c1-c1cc(OC)c(OC)c(OC)c1	-2.7%	25.9	-26.7%	-29.6%	-3.7%
COc1ccc(Nc2nc(N)nc(CSC(=S)N3CCN(C)CC3)n2)cc1	5.4%	-10.8	-13.8%	?	2.9%
CCOC(=O)C1CCN(C(=O)c2ccc3c(=O)n4nc(Nc5ccccc5)sc4nc3c2)CC1	-5.1%	-22.2	20.6µM*	14.6µM*	-8.8%
Cc1ccc(C)c(-c2nn(-c3cc(N4CCN(CCO)CC4)ccc3[N+](=O)[O-])c(=O)c3ccccc23)c1	-4.5%	?	?	25.9µM*	-15.2%
CCOC(=O)c1cc2c(=O)n3ccccc3nc2n(CCOC)c1=NC(=O)c1cc2ccccc2o1	.	.	-18.2%	-2.0%	.
CCCOc1ccc2c(=O)c(-c3cc(C(=O)OC)oc3C)c(C)oc2c1	8.1%	?	13µM*	18.4µM*	-24.6%
Cc1ccc(SSc2cc(C)ccc2N)c(N)c1	-24.1%	-108.0*	7.31µM*	8.2µM*	-14.7%
COC(=O)[C@]12CCCCC=C1N(CCc1ccc(OC)c(OC)c1)C(=O)[C@H](CC(=O)N1CCN(C(=O)c3ccco3)CC1)C2	-22.0%	?	?	?	-29.1%
Cn1ncc(N=Cc2c(O)ccc3ccccc23)c1C(=O)Nc1cccc(Cl)c1	9.4%	18.5	?	23.1µM*	-9.6%
CCn1cc(C(=O)NCC(C)C)c(=O)c2cc(F)c(N3CCN(C)CC3)cc21	0.6%	-21.1	4.4%	9.6%	6.2%
SMILES	HT1080-NT tox	IL-1B inflam inh	DT40 TDP1 CPT	TDP1 cell noCPT	HT1080 IDH1KD tx
COc1cccc(C(=O)N/N=C/c2ccc(Oc3ccc([N+](=O)[O-])cn3)c(OC)c2)c1	-23.6%	-8.2	20.6µM*	?	-21.3%
Nc1cccc(C(=O)OCC(=O)Nc2cccc3c2C(=O)c2ccccc2C3=O)c1	-24.9%	-17.7	?	11.6µM*	?
CCc1ccccc1NNC(=O)c1snnc1C	11.6µM*	.	-2.7%	?	?
N#C/C(=C(/O)c1cccc(F)c1)c1nc2ccccc2s1	-1.6%	-58.5*	20.6µM*	11.6µM*	-2.3%
COCC(=O)Nc1ccccc1-c1ccccc1	-4.1%	11.7	-9.5%	16.7%	-1.7%
O=C(NC1CCCC1)c1cn(C2CCN(Cc3cccc4cccnc34)CC2)nn1	.	.	-12.2%[9.04 µM]	-13.7%	.

From PubChem BioAssay
